Drawing on PubChem BioAssay (NCI), this text covers growth for six molecules.

About 83,000 compounds went through this panel and 20% of them were active in at least one assay; those are over-represented in the sample as a whole.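 Cell lines were cultured in 96-well plates, exposed to a single compound concentration, and assessed for percent growth 48 hours later.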 The source made the active and inactive calls. Rule for the calls: active = growth percent below 10; inactive = the rest.

For the assay, the system named is HL-60(TB) leukemia. The assay is described as follows: NCI-60 one-dose screen, 48 h (100 = growth as untreated, 0 = no growth, -100 = all killed). To be noted: 10 µM unless noted.
In the case of `CCOc1ccc2c(c1)CN(Cc1ccc(Cl)cc1)CO2`, the growth is 94.9% (inactive).

As to `Cc1cc2nc(CC(=O)c3ccccc3)c(=O)[nH]c2cc1C`, the growth is 103% (inactive).

As for `Cc1nonc1-c1ccc2c(c1)OCO2`, the growth was 86.9% (inactive).

On to `N#Cc1c(-c2ccc(Cl)cc2)nc2c(c(-c3ccccc3)nn2-c2ccccc2)c1-c1ccc(O)cc1`, for which the growth was 32.8% (inactive).

Consider `COC(=O)C(Cc1ccccc1)NC(=O)NC(=O)NC(=O)CI` (stereo unspecified), for which the growth was -51.3% (active).

As for `COc1cc(/C=C2\CN(C)C/C(=C\c3cc(CN4CCOCC4)c(O)c(OC)c3)C2=O)cc(CN2CCOCC2)c1O`, the growth was 32.6% (inactive).
